Measured values from PubChem BioAssay AID651601 (Sanford-Burnham Center for Chemical Genomics, 2012).
Activity calls are given as the source filed them.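 How the source made its calls: active means CXCR6 mean IC50 below 15 µM, and neither CCR6 nor CXCR5 mean IC50 under five times that; inactive means the rest.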

Each molecule was assayed against C-X-C chemokine receptor type 5 (Homo sapiens) (UniProt P32302) (assay: chemokine receptor panel antagonism: CCR6, CXCR5, CXCR6, profiling panel, selectivity assay for CXCR6 antagonist project, cell-based, CHO-K1 PathHunter beta-arrestin, luminescence (AID 651601)). Settings: antagonist mode, mean of runs.
Sequence of C-X-C chemokine receptor type 5 (Homo sapiens) (P32302 whole entry, looked up): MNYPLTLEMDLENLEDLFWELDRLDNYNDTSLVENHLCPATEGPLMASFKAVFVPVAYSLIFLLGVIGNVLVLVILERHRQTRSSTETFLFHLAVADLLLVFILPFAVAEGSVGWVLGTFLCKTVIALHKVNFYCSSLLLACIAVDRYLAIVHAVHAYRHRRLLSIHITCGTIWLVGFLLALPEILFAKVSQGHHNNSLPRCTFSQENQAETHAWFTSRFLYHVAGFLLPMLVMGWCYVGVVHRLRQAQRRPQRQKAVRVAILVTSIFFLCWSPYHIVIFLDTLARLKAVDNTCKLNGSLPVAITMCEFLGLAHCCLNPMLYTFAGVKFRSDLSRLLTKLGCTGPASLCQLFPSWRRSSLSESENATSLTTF

outcome, inactive:
CN(C)c1ccc(NC(=O)CN2C3CCCC2CC(NC(=O)c2ccccc2)C3)cc1 (stereo unspecified)
O=C(CN1C2CCCC1CC(NC(=O)c1ccccc1)C2)Nc1ccccc1C(F)(F)F (stereo unspecified)
O=C(CN1C2CCCC1CC(NC(=O)c1ccccc1)C2)Nc1ccccc1 (stereo unspecified)
COc1cccc(C(=O)NC2CC3CCCC(C2)N3CC(=O)Nc2ccccc2C(F)(F)F)c1 (stereo unspecified)
COc1cc(C(=O)NC2CC3CCCC(C2)N3CC(=O)Nc2ccccc2)cc(OC)c1OC (stereo unspecified)
COc1cccc(C(=O)NC2CC3CCCC(C2)N3CC(=O)Nc2ccc(N(C)C)cc2)c1 (stereo unspecified)
